In the library only some 7.9% were active in any assay of this set; here they are far more common.
HCV inhibitor = inhibitors of hepatitis C virus infection; Huh7.5.1 HCVcc-Cre infection, luciferase reporter, 44 h; Potency, µM (highest dose often 41.8 µM), for the others: top-dose activity change, negative = inhibition, actives largely listed as inhibitors; AID 651820; actives 3.4% (n = 340,000); active means well fitted inhibition curve with a large enough effect; inconclusive means small, poorly fitted or top-dose-only effect, or another doubt; inactive means no such curve, though single readings can be large or run the other way; further: potency means the concentration at half of the fitted maximal effect
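Luciferase read-out (15 sec integration) after a 15 min room-temperature substrate step quantifies HCVcc-Cre infection. Cells, 1,000 per well, had compound added 4 h post-plating, then virus at ~0.5 moi, and were cultured 44 h.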
HCMV antiviral = inhibitors of human cytomegalovirus; HFF cells, HCMV-luciferase reporter, 72 h; stronger effect = lower value; activity change, negative = inhibition, % at 57.5 µM; actives 4.5% (n = 410,000); AID 1259415; in the data active means activity change below about -60%; inconclusive means no clear call, values can overlap the other calls; inactive means above about -39%
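Human foreskin fibroblasts infected with luciferase-reporter HCMV at MOI 1 PFU/cell, compounds at two doses. Luciferase measured 72 h post infection; normalized to buffer-only basal and Salinomycin (10uM) controls.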
MARV entry inh = blocks Marburg virus binding to or entry into cells. Marburg virus pseudotyped entry inhibition, cell reporter. Potency, µM (highest dose often 37.8 µM), for the others: top-dose activity change, negative = inhibition, most hits filed as inhibitors. actives 1.8% (n = 300,000); calls by dose curve; tested in HEK293 cells; further: potency means the concentration at half of the fitted maximal effect
LASV entry inh = inhibitors of Lassa virus binding or cell entry; Lassa virus pseudotype entry inhibition, cell reporter; Potency, µM (top dose mostly 37.9 µM), without a hit: top-dose activity change, negative = inhibition, usual class: inhibitors; actives 1.2% (n = 300,000); calls by dose curve; tested in HEK293 cells; further: potency means the concentration at half of the fitted maximal effect; nearly all actives have a fitted effect of over 50% in size
FMDV antiviral = blocks foot and mouth disease virus. AID 1159524. actives 1.2% (n = 410,000). FMDV antiviral cell-based qHTS. Potency, µM (top dose mostly 57.9 µM), for the others: top-dose activity change, negative = inhibition, usual class: inhibitors; calls by dose curve; tested in HEK293T cells; further: read-out not given here; potency means the concentration at half of the fitted maximal effect; nearly all actives have a fitted effect of over 45% in size
* = called active by the depositor; ? = inconclusive; · = no result given; ! = a repeat was not active; [ ] = another dose, or the depositor's remark. On the % scale 0 is the no-effect control and ±100 the full control effect.

SMILES	HCV inhibitor	HCMV antiviral	MARV entry inh	LASV entry inh	FMDV antiviral
Cc1ccc(-c2n[nH]c3c2C(c2ccc(C(C)(C)C)cc2)NC3=O)cc1 (stereo not drawn)	·	-10	-1%[46.1 µM]	5%[46.1 µM]	-14%
O=C(Nc1ccc(S(=O)(=O)N2CCc3ccccc32)cc1)c1ccco1	8.9µM*	-81*	-21%	7.3µM*	?
O=C(/C=C/c1ccc2c(c1)OCO2)Nc1nc(-c2ccccc2)cs1	6.3µM*	?	?	-27%	14µM*
C[N+]1(CCNC(=O)/C=N\O)CCCCC1	·	·	5%[46.1 µM]	·	·
COc1cc(NC(=O)Nc2cccc([N+](=O)[O-])c2)cc(OC)c1	-8%	-34	-21%[46.1 µM]	4%	-9%
O=C(O)CC(CNS(=O)(=O)c1ccccc1)c1ccccc1 (stereo not drawn)	?	-75*	-1%	·	-20%
O=C(Nc1ccc(F)cc1F)c1cccc(C(=O)Nc2ccc(F)cc2F)n1	-15%	-99*	8%	7%	-10%
C#CCN1C(=O)[C@@]2(CC(C)=CC[C@@H](C)O2)c2ccccc21	·	·	16%[14.2 µM]	·	·
COc1cc(-c2cc(C)c3cccc(OC)c3n2)cc2c1OCCN(C(=O)CC1NC(=O)c3ccccc31)C2 (stereo not drawn)	·	·	·	·	-11%
COc1ccc(/C=C2/CC/C(=C\c3ccc(OC)c(OC)c3OC)C2=O)c(OC)c1OC	?	15	0%	?	-15%
CCN(CC)S(=O)(=O)c1ccc(N2CCOCC2)c(NC(=O)c2cccc3c(=O)c(C)c(-c4ccccc4)oc23)c1	8.9µM*	-8	·	·	?
CCSC1=N/C(=C\c2ccccc2)C(=O)N1c1ccc(OC)cc1	10µM*	?	-2%	-11%	-21%
COc1cc(/C=C/c2noc(-c3ccccc3O)n2)cc(OC)c1OC	-4%	17	17%	10%	27%
C/C(=N\N1C(=O)c2ccccc2NC1c1ccco1)c1ccccc1O (stereo not drawn)	3.5µM*	-78*	8.2µM*	?	11%
O=C(/C=C/c1cccc([N+](=O)[O-])c1)c1ccccc1	·	·	-27%[14.2 µM]	·	·
CC(=O)c1ccc(C(=O)N(Cc2cccnc2)c2nc3c(Cl)cccc3s2)cc1	·	0	·	?	-11%
CCOC(=O)C1CCCN(C(=O)c2nn(-c3ccc(C)cc3)c(=O)c3c2c2ccccc2n3C)C1 (stereo not drawn)	·	3	12%[46.1 µM]	19%[46.1 µM]	?
Cc1nc(-c2cccc(NC(=O)Nc3ccc([N+](=O)[O-])cc3)c2)no1	·	-99*	·	?	14µM*
COc1cccc(C2/C(=C(/O)c3ccc4c(c3)OCO4)C(=O)C(=O)N2CCN2CCOCC2)c1 (stereo not drawn)	4%	-62*	·	·	6%
COc1ccc(CNC(=O)CCc2cn(C)c3ccccc23)cc1	·	11	·	9%[46.1 µM]	8%
Cc1[nH]nc2c1C(c1cn[nH]c1-c1ccc(F)cc1)C(C#N)=C(N)O2 (stereo not drawn)	-7%	11	0%[46.1 µM]	-28%	22µM*
O=C(Nc1nnc(-c2ccc(F)cc2)o1)c1ccc(S(=O)(=O)N2CCOCC2)cc1	-16%	·	7.9µM*	?	-14%
CC(=O)Nc1nonc1-c1nc2ccccc2n1Cc1ccccc1Br	·	?	7%[46.1 µM]	-1%[46.1 µM]	?
CCN(c1ccccc1)S(=O)(=O)c1cc(C(=O)Nc2ccc(Br)cc2)ccc1F	2.8µM*!	-89*	?	12µM*	18µM*
C/C(=N\NC(=O)c1ccccc1)c1c(C)[nH]n(-c2ccccc2)c1=O	?	-97*	?	-15%[46.1 µM]	-3%
SMILES	HCV inhibitor	HCMV antiviral	MARV entry inh	LASV entry inh	FMDV antiviral
O=C(COC(=O)c1cc(-c2cccs2)nc2ccccc12)c1ccc(Br)cc1	·	7	5%[46.1 µM]	29%[46.1 µM]	31%
CC(C)c1ccc(NC2CCCN(C(=O)c3ccc(N4CCOCC4)cc3)C2)cc1 (stereo not drawn)	?	-31	-26%	-26%	28µM*
Cc1ccc(C(=O)c2cn(Cc3ccccc3)c3ccccc3c2=O)cc1	·	-63*	-11%[46.1 µM]	-23%[46.1 µM]	-23%
CCn1c2ccccc2c2cc(NC(=O)C(=O)N3CCOCC3)ccc21	11µM*	48	?	6%	53%
COc1ccc(OCC(=O)N2CCN(C(=O)c3ccc(OC)c(OC)c3)CC2)cc1	·	22	?	5%[46.1 µM]	15%
O=C(Nc1nc2cc3c(cc2s1)OCCO3)c1cccs1	11µM*	-16	·	·	?

High-throughput results deposited in PubChem BioAssay by National Center for Advancing Translational Sciences (NCATS).
